Assays:
Experiment in all cases: DAPPL (digital affinity profiling via proximity ligation, sequencing); 10 mM Tris-HCl pH 7.5, 50 mM NaCl, 1 mM DTT, 4% glycerol, room temperature, 30 min; GST-TFs on glutathione beads, 16-mer random dsDNA library, 0.1% formaldehyde crosslink after washing; high values mean tight binding
FEV = target: T1, FEV (Homo sapiens, UniProt Q99581 1-238); settings: protein: recombinant; tags: N-terminal GST; dsDNA, one strand shown
T1 sequence: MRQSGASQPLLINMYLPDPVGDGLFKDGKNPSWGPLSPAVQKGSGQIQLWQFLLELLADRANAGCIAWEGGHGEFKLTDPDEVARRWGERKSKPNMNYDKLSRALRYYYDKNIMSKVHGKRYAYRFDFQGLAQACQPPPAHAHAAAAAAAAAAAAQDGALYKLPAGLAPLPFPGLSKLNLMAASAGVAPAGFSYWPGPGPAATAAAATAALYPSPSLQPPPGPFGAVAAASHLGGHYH
Method in brief: (§1)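 Pools were built from human transcription factors expressed in yeast as GST fusions, captured on glutathione beads and DNA-barcoded, along with a tag-only sample. Incubation with 200 nmole of a 16-mer random double-stranded DNA library lasted 30 min at room temperature in Tris/NaCl/DTT/glycerol buffer, and was followed by washing, 0.1% formaldehyde crosslinking, proximity ligation, PCR amplification and Illumina NextSeq500 sequencing. Binding signal is the quotient of each hexamer's read frequency for a factor and its frequency for the tag-only sample.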

ETV5 = ETV5 (Homo sapiens, UniProt P41161 1-510); settings: protein: recombinant; tags: N-terminal GST; dsDNA, one strand shown
Method in brief: as §1

HSF1 = HSF1 (Homo sapiens, UniProt Q00613 1-529); settings: protein: recombinant; tags: N-terminal GST; chain copies: 3; dsDNA, one strand shown
Method in brief: as §1

SPIC = target: T2, SPIC (Homo sapiens, UniProt Q8N5J4 1-248); settings: protein: recombinant; tags: N-terminal GST; dsDNA, one strand shown
T2 sequence: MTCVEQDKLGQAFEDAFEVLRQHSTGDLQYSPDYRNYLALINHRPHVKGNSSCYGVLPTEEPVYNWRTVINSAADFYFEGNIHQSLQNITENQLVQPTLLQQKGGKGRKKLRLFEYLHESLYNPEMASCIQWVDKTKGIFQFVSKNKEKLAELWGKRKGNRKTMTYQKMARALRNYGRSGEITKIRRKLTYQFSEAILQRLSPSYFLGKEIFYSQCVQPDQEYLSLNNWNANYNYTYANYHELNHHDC
Method in brief: as §1

ELF4 = ELF4 (Homo sapiens, UniProt Q99607 1-663); settings: protein: recombinant; tags: N-terminal GST; dsDNA, one strand shown
Method in brief: as §1

ELK4 = target: T3, ELK4 (Homo sapiens, UniProt P28324-2 1-405); settings: protein: recombinant; tags: N-terminal GST; dsDNA, one strand shown
T3 sequence: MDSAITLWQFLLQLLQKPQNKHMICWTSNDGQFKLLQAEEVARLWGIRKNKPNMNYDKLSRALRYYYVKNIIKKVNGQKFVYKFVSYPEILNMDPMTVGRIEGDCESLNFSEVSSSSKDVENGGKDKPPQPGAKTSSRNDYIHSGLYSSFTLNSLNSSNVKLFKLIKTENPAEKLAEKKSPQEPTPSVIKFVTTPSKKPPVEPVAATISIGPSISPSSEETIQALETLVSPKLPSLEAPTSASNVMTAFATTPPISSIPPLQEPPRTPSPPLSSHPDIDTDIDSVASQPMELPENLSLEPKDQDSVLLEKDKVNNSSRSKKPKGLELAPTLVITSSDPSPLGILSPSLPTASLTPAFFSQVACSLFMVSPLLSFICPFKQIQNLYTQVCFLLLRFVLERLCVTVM
Method in brief: as §1

ETV2 = target: T4, ETV2 (Homo sapiens, UniProt O00321 1-342); settings: protein: recombinant; tags: N-terminal GST; dsDNA, one strand shown
T4 sequence: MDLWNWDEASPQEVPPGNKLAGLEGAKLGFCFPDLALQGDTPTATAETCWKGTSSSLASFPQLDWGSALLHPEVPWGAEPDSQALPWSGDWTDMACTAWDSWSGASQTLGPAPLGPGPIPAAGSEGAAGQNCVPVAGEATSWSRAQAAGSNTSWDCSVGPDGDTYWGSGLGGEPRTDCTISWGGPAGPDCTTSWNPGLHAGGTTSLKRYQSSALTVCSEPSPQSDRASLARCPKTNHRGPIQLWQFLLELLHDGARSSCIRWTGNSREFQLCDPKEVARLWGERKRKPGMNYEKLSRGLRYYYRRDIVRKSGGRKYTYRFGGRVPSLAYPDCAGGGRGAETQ
Method in brief: as §1

ELF3 = target: T5, ELF3 (Homo sapiens, UniProt P78545 1-371); settings: protein: recombinant; tags: N-terminal GST; dsDNA, one strand shown
T5 sequence: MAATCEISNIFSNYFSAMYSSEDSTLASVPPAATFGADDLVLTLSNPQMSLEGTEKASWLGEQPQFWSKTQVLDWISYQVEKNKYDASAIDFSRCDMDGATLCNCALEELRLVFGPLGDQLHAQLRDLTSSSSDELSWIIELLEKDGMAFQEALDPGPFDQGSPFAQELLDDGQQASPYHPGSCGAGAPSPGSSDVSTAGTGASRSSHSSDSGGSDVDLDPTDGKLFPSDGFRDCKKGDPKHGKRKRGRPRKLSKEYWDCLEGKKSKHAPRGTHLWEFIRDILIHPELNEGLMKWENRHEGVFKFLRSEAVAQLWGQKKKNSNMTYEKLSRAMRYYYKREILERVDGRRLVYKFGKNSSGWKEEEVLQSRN
Method in brief: as §1

CRX = CRX (Homo sapiens, UniProt O43186 1-299); settings: protein: recombinant; tags: N-terminal GST; dsDNA, one strand shown
Method in brief: as §1

ETV1 = ETV1 (Homo sapiens, UniProt P50549 1-477); settings: protein: recombinant; tags: N-terminal GST; dsDNA, one strand shown
Method in brief: as §1

ELF4, sequence (Q99607 whole entry): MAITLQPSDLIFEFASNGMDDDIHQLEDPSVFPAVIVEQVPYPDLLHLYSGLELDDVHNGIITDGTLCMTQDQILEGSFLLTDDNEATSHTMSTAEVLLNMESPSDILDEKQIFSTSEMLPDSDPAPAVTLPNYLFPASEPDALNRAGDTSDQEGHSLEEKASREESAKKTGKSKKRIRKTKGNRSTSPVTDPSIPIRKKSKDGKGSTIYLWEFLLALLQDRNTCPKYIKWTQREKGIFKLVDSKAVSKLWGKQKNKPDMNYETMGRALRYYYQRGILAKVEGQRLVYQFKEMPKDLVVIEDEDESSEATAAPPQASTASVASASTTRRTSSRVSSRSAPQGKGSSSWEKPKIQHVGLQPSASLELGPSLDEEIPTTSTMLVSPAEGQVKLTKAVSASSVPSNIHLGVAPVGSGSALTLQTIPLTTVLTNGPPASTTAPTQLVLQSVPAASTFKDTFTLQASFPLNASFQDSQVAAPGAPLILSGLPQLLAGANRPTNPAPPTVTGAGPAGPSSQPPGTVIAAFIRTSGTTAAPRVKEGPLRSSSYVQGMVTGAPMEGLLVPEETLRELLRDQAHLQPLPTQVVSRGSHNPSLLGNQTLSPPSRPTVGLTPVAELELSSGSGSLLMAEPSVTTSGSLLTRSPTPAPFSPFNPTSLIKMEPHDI
ETV5, sequence (P41161 whole entry): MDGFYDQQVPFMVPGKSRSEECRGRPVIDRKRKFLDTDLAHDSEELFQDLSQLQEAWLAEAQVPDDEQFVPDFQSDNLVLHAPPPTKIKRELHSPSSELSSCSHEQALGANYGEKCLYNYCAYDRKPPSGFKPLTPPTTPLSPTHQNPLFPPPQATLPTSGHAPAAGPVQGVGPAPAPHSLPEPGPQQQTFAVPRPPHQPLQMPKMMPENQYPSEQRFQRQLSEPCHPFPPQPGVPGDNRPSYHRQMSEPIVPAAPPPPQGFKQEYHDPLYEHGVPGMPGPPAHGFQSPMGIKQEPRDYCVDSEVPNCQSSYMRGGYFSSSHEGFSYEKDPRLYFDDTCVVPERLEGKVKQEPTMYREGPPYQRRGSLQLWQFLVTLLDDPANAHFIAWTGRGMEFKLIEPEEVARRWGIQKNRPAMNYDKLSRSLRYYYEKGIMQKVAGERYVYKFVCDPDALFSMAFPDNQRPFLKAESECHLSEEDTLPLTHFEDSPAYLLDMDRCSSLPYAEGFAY
HSF1, sequence (Q00613 whole entry): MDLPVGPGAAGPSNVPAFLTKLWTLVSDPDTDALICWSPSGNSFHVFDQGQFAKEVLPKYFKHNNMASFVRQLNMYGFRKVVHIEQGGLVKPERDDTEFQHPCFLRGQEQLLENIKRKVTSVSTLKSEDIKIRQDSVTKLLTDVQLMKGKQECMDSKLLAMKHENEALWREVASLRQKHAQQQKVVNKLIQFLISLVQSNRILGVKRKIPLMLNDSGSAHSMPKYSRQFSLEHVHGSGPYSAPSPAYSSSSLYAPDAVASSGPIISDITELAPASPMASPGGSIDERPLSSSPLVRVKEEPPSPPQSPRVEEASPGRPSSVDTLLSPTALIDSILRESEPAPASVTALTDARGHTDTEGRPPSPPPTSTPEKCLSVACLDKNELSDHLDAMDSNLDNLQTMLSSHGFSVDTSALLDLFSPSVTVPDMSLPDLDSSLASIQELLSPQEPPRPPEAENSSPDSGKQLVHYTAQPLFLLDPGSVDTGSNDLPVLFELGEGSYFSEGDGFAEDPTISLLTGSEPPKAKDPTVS
CRX, sequence (O43186 whole entry): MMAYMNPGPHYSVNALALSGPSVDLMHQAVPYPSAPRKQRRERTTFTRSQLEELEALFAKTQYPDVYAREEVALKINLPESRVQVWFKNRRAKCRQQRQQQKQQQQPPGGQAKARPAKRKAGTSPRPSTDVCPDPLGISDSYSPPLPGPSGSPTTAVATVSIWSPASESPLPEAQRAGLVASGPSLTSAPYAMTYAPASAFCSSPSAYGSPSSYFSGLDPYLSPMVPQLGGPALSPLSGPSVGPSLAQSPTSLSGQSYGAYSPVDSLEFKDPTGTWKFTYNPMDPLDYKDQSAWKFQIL
ETV1, sequence (P50549 whole entry): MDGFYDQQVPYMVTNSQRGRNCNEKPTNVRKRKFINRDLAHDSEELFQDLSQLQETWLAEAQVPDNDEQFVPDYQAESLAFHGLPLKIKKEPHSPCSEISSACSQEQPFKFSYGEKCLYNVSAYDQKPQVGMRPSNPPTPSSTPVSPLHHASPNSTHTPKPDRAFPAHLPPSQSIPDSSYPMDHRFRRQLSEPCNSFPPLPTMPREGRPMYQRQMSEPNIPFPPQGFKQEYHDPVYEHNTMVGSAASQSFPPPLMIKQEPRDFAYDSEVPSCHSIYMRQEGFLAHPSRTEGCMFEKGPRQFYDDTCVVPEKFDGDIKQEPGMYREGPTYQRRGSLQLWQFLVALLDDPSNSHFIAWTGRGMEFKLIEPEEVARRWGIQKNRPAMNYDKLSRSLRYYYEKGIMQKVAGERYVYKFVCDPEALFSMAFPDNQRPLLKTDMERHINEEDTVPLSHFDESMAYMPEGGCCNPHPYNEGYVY

ATCCCA was tested, and the binding signal (FEV) was 1.14 fold enrichment (6-mer frequency, TF over GST control), the binding signal (ETV5) was 1.11 fold enrichment (6-mer frequency, TF over GST control) and the binding signal (HSF1) was 1.34 fold enrichment (6-mer frequency, TF over GST control). For the same sequence, the binding signal (SPIC) was 1.07 fold enrichment (6-mer frequency, TF over GST control), the binding signal (ELF4) was 1.1 fold enrichment (6-mer frequency, TF over GST control) and the binding signal (ELK4) was 1.13 fold enrichment (6-mer frequency, TF over GST control). The binding signal (ETV2) was 1.14 fold enrichment (6-mer frequency, TF over GST control), the binding signal (ELF3) was 1.23 fold enrichment (6-mer frequency, TF over GST control) and the binding signal (CRX) was 1.69 fold enrichment (6-mer frequency, TF over GST control). The binding signal (ETV1) was 1.09 fold enrichment (6-mer frequency, TF over GST control).
